# High-throughput results from PubChem BioAssay.
# NR3A LBD binder = binders of NR3A ligand-binding domain, primary screen, biophysical, differential scanning fluorimetry, uHTS; actives 2.5% (n = 340,000); AID 1259313, 2017; Tm shift relative to glycine control, % at 25 µM; Glutamate receptor ionotropic, NMDA 3A (GRIN3A) ligand-binding domain; NR3A LBD differential scanning fluorimetry, Tm shift; 0% = protein alone, 100% = glycine-bound protein;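 active = melting temperature shift of at least 10% of the positive control shift, at one fixed dose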
# Gli-Sufu antag = Gli-Sufu pathway antagonists, primary screen, luciferase luminescence, Sufu-KO-LIGHT cells, uHTS. inhibition, % at 5 µM. Sufu-KO-LIGHT fibroblasts, Gli luciferase reporter luminescence. AID 588413, 2011. actives 0.74% (n = 340,000);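 active = inhibition above about 55%, limit read from the data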
# MPTP block = mitochondrial permeability transition pore inhibitors, primary screen, biochemical, isolated mouse mitochondria, absorbance; actives 1.4% (n = 360,000); AID 602449, 2012; Ca2+ swelling absorbance, 30 min; inhibition, % at 10 µM;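 active = inhibition of 50% or more, scaled per plate between neutral and stimulator controls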
# Beta cell apopt = inhibitors of cytokine-induced beta cell apoptosis, primary screen, luminescence; INS-1E cytokine-induced death, ATP luminescence, 48 h; percent of positive-control rescue, neutral wells zero; protection from apoptosis, % (no concentration beside the values); actives 0.8% (n = 300,000); AID 435005, 2010;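 active = Every replicate reaches about 75%, or at least half do and their mean reaches it too, limit read from the data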;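 also: higher means more ATP so stronger rescue from cytokine killing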
# CSC inhib = cancer stem cell viability inhibitors, primary screen, luminescence | actives 1.1% (n = 300,000) | cancer stem cell-like cells viability | inhibition, % at 7.5 µM | AID 2717, 2010; in the data active = inhibition above about 75%; tested in HMLE shEcad cells
# Mdm2-MdmX inh = inhibitors of human Mdm2-MdmX association, primary screen, cell-based, luminescence, split luciferase, SaOS-2, uHTS. AID 485346, 2010. actives 3% (n = 330,000). SaOS-2 split-luciferase Mdm2/MdmX complementation. inhibition, % at 8 µM;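 active = inhibition of at least 50% at 8 µM in the primary screen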
# Target sequence (O15151 whole entry, looked up): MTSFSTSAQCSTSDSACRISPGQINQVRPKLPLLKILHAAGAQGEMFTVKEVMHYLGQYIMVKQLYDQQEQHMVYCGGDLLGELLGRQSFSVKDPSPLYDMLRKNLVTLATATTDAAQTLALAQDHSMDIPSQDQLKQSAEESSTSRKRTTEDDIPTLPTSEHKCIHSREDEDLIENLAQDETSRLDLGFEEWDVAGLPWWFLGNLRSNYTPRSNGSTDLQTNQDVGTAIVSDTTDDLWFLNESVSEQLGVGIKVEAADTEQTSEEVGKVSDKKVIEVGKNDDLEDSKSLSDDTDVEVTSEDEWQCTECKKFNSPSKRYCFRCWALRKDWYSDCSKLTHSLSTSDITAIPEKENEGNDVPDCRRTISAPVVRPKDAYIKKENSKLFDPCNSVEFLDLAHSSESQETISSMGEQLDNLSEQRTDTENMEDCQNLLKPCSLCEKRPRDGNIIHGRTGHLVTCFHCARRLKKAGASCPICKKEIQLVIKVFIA
# Target sequence (Q00987 whole entry, looked up): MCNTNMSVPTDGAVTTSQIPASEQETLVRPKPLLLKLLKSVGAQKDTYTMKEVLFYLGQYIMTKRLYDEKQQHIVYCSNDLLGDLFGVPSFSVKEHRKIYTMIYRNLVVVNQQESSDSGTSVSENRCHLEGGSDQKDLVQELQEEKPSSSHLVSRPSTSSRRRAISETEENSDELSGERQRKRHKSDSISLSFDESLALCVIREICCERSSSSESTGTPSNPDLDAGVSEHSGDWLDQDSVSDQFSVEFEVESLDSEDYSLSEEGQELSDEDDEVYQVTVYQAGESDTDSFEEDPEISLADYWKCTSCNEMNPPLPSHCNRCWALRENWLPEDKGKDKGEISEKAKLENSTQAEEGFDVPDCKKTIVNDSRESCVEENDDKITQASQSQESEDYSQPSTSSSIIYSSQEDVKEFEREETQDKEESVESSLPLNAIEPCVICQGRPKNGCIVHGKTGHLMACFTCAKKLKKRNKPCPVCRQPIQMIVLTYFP
# Rh123 counter = fluorescence retest of MPTP screen hits in isolated mitochondria, single concentration; shares compounds with MPTP block; membrane potential, Rhodamine 123 fluorescence; inhibition, % at 10 µM; actives 78% (n = 5,000); in the data active = inhibition above about 22%
# MPTP abs DR = mitochondrial permeability transition pore inhibitors, dose response, biochemical, absorbance, uHTS hits; AID 651561, 2012; actives 58% (n = 780); IC50, µM; isolated mitochondria swelling; shares compounds with MPTP block; in the data active = IC50 below about 20 µM
# MPTP cs DR = fluorescent counter-screen in isolated mitochondria, dose response, counter-screen for MPTP inhibitor project, biochemical, fluorescence, uHTS hits | shares compounds with MPTP block | actives 49% (n = 780) | IC50, µM | isolated mitochondria counterscreen, fluorescence read-out | AID 651564, 2012; in the data active = IC50 below about 80 µM
# Hits are given with their value; 0 = inactive; ? = inconclusive; - = no result given; ! = not confirmed by another sample. Sampled rows, rich in hits. Any-hit rate of the full collection: about 6.6%.
SMILES,NR3A LBD binder,Gli-Sufu antag,MPTP block,Beta cell apopt,CSC inhib,Mdm2-MdmX inh,Rh123 counter,others
O=C(O)CCCCCCCCCCP(=O)(c1ccccc1)c1ccccc1,0,0,0,0,0,0,-,
COc1ccc(NC(=S)NC(NC(=O)c2cccc(C)c2)C(Cl)(Cl)Cl)c([N+](=O)[O-])c1 (stereo not drawn),10,0,71,0,0,0,64,
COC(=O)Cn1c(CN(C)Cc2ccccc2)nc2c1c(=O)n(C)c(=O)n2C,0,0,0,0,0,0,-,
O=C(Nc1ccccc1)Nc1ccc(F)c([N+](=O)[O-])c1,26,0,94,0,0,0,99,
CCOC(=O)c1ccc(NC(=O)c2nc[nH]c2C(=O)N(C)CCO)cc1,-,-,0,-,-,-,-,
O=C(c1cc(COc2ccc(F)cc2Cl)on1)N1CCC(c2ccncc2)CC1,0,0,0,0,0,0,-,
CN(Cc1ccccc1)S(=O)(=O)c1ccccc1Br,0,0,0,-,-,0,-,
CCn1c(=S)sc2c(=O)n(CC(=O)Nc3cccc(OC)c3)c(C)nc21,0,0,0,0,0,0,-,
CCCOc1ccc(F)cc1-c1cc(C(=O)Nc2ccc(C(C)C)cc2)[nH]n1,-,-,0,-,-,-,-,
O=[N+]([O-])c1ccc(O)c(/C=N/n2cnc3ccccc32)c1,0,0,69,0,0,0,79,
CN1C(C(=O)Nc2ccc(OC(F)(F)F)cc2)=CC(c2ccc3c(c2)OCO3)=NS1(=O)=O,0,0,90,0,0,0,78,
O=C(COc1c(Br)cc(Br)c2cccnc12)N1CCCCC1,0,0,0,0,0,0,-,
O=C(NCCCn1ccnc1)Nc1ccc(Cl)c(Cl)c1,0,0,79,0,0,0,88,
OCCC1CN(Cc2ccc3c(c2)CCO3)CCN1Cc1ccc(F)cc1 (stereo not drawn),0,0,0,0,0,0,-,
Cc1ccc2[nH]c3c(NCc4ccco4)ncnc3c2c1,0,0,60,0,-,0,85,
CC1CCN(S(=O)(=O)c2ccc(NC(=O)Cn3nnc(-c4ccccc4)n3)cc2)CC1,11,0,54,0,0,0,56,
CC(C)c1ccc2oc(=O)cc(CN3CCOCC3)c2c1,0,0,0,0,0,0,-,
CCCCc1c(C)c(C#N)c2[nH]c3ccccc3n2c1=O,0,0,83,0,0,0,96,
Clc1ccc2c(NCc3ccccc3)ccnc2c1,0,0,88.2,0,0,0,82.8,
O=C(NCc1ccc2c(c1)OCO2)c1c(-c2ccccc2)sc2ccccc12,0,0,81.9,0,0,0,79.3,
COc1ccc(-c2nnc(COc3ccc4ccccc4c3)o2)cc1OC,0,0,0,0,0,0,-,
Cc1nc2c(OCc3ccc(Cl)cc3Cl)cccn2c1N(C)Cc1cccs1,-,-,72,-,-,-,87,
COc1ccc(C)cc1NC(=O)c1nnn(Cc2cc(C)ccc2C)c1N,0,0,0,0,0,0,-,
Cc1cc(NC(=O)c2ccc(F)cc2)n(-c2ccccn2)n1,0,0,0,0,-,0,-,
CC(=O)c1ccc(NC(=O)Nc2ccc(S(=O)(=O)N3CCCC3)cc2)cc1,30,0,80,0,0,0,93,
SMILES,NR3A LBD binder,Gli-Sufu antag,MPTP block,Beta cell apopt,CSC inhib,Mdm2-MdmX inh,Rh123 counter,others
Cc1ccc(S(=O)(=O)/N=C2/NC(=O)/C(=C/c3ccc(Br)o3)S2)cc1,0,0,53,-,-,0,68,
CC(C)CNC(=O)c1cccc2c1-c1ccccc1C2=O,0,0,0,0,0,0,-,
Cc1ccc(NC(=O)Cn2c(=O)c(C)nc3ccccc32)cc1,0,0,0,0,0,0,-,
CC1CCN(C(=O)Cn2c3ccc(F)cc3c3nc4n(c(=O)c32)CCCS4)CC1,0,0,0,0,0,0,-,
Cc1cccc2c1cnn2C(=O)CCC(=O)N1CCC(C)CC1,0,0,0,0,0,0,-,
COC(=O)c1ccc2c(=O)n(CCCCCC(=O)N3CCN(c4ccccc4)CC3)c(=O)[nH]c2c1,0,0,64,0,0,0,46,
O=C(CCSc1ccc(Cl)c(Cl)c1)NC12CC3CC(CC(C3)C1)C2,0,0,52,0,0,0,45,
CCCCCCCCCCCCCCCC[n+]1ccccc1,0,84,53!,-,-,-,107,
Cc1ccc(C2CC2C(=O)NNC(=S)Nc2ccc(Cl)cc2)cc1 (stereo not drawn),12,0,53,0,0,0,73,
O=C(NCCCn1ccnc1)c1ccc(F)cc1,0,0,0,-,0,0,-,
C=CC[n+]1c(-c2ccc(OC)c(OC)c2)csc1NNC(=O)Nc1ccccc1,0,0,64,-,-,0,31,
O=C(CCN1C(=O)/C(=C\c2ccccc2)SC1=S)N1CCOCC1,0,0,0,0,0,0,-,
CC1CN(S(=O)(=O)c2cccc(C(=O)NCCCn3ccnc3)c2)CC(C)O1 (stereo not drawn),0,0,0,0,0,0,-,
CC(C)[C@H](NC(=O)OC(C)(C)C)c1nnc(SCC(=O)Nc2ccc(Br)cc2)o1,0,0,82.2,0,0,0,53.4,
COc1ccc(NC(=O)C23CC4CC(C2)CC(c2ccc(C)cc2)(C4)C3)cc1,0,0,60,0,0,0,21,
C/C(=N\OCc1nc2ccccc2c(=O)n1/N=C/c1cc([N+](=O)[O-])ccc1O)c1ccccc1,0,0,74,0,?,0,51,
C=CCN(c1ccc(F)cc1)S(=O)(=O)c1cc(C(=O)NC2CC2)ccc1Cl,-,-,0,-,-,-,-,
COc1ccccc1-c1cccc(-c2nc(C(=O)Nc3nccs3)cc3c2[C@H](CCO)N(C(C)=O)C3)c1,-,-,0,-,-,-,-,
O=C(OCc1ccccc1)N1CCC2CC1c1ccc(N3CCN(Cc4ccc5c(c4)OCO5)CC3)cc12 (stereo not drawn),-,-,0,-,-,-,-,
Cc1ccc(CNC(=O)c2ccc(N(C)C)cc2)cc1,0,0,0,0,0,0,-,
CC(=O)Nc1ccc(S(=O)(=O)Nc2cccc(-c3nc4cc(C)ccc4o3)c2)cc1,16,0,96,0,0,0,74,
